The source of these data is ChEMBL document CHEMBL1961873, “Compounds: GSK PKIS; Assays: Nanosyn kinase panel” (2012).

Assay [1] has as its target Protein kinase C gamma type (Homo sapiens) (UniProt P05129). Conditions: at 1 µM.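 Also: each value is an averaged percent inhibition of the enzyme.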
Assay [2] deals with T1, Protein kinase C iota type (Homo sapiens) (UniProt P41743).
T1 sequence (whole entry): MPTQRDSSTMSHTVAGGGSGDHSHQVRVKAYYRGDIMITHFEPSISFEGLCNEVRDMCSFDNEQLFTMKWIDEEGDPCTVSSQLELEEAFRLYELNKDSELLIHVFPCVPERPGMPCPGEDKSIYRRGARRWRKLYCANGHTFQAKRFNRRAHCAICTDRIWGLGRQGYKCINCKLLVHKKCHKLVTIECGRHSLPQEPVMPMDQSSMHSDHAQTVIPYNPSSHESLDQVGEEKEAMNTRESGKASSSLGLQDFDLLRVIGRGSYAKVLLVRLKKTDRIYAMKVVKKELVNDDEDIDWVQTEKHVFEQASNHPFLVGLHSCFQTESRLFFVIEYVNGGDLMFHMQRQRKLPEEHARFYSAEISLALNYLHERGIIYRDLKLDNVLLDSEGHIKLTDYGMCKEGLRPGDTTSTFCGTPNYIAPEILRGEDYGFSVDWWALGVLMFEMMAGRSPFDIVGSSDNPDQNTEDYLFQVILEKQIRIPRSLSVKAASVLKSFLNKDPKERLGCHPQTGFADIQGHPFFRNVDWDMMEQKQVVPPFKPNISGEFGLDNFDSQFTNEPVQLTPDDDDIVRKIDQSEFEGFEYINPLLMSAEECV
Conditions: at 0.1 µM.

Assay [3] deals with T1, Protein kinase C iota type (Homo sapiens). To be noted: at 1 µM.
Assay [4] deals with Protein kinase C theta type (Homo sapiens) (UniProt Q04759). Conditions: at 0.1 µM.
Assay [5] shares this target. To be noted: at 1 µM.
Assay [6] addresses Protein kinase C beta type (Homo sapiens) (UniProt P05771). To be noted: at 0.1 µM.
The target is the same in assay [7]. Conditions: at 1 µM.
For assay [8], the target named is T2, Serine/threonine-protein kinase D1 (Homo sapiens) (UniProt Q15139).
T2 sequence (whole entry): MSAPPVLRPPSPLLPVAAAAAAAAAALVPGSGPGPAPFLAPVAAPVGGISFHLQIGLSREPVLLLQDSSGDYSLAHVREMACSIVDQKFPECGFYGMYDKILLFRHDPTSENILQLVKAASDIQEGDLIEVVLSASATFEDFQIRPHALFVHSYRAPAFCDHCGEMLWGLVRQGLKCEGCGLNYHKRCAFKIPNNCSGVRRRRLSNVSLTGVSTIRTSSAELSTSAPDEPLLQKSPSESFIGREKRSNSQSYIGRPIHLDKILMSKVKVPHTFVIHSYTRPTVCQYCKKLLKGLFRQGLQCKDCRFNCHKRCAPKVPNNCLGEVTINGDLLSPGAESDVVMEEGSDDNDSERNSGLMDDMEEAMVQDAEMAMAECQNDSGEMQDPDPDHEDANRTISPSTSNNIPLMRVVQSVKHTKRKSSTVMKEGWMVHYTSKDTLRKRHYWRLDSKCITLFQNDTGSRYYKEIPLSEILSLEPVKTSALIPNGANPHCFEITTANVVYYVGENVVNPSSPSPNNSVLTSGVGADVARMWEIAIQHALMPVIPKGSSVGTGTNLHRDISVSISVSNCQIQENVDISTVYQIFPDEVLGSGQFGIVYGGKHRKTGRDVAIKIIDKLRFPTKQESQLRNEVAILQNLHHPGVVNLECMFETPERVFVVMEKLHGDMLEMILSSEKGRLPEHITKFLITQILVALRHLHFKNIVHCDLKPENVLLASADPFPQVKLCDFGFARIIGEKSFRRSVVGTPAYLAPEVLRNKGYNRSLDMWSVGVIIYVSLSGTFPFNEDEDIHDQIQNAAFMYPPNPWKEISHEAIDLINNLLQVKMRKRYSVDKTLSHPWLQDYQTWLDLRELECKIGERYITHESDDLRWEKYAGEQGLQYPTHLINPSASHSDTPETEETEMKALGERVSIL
Conditions: at 0.1 µM.

Assay [9] addresses T2, Serine/threonine-protein kinase D1 (Homo sapiens). Conditions: at 1 µM.
Assay [10] addresses T3, Serine/threonine-protein kinase D2 (Homo sapiens) (UniProt Q9BZL6).
T3 sequence (whole entry): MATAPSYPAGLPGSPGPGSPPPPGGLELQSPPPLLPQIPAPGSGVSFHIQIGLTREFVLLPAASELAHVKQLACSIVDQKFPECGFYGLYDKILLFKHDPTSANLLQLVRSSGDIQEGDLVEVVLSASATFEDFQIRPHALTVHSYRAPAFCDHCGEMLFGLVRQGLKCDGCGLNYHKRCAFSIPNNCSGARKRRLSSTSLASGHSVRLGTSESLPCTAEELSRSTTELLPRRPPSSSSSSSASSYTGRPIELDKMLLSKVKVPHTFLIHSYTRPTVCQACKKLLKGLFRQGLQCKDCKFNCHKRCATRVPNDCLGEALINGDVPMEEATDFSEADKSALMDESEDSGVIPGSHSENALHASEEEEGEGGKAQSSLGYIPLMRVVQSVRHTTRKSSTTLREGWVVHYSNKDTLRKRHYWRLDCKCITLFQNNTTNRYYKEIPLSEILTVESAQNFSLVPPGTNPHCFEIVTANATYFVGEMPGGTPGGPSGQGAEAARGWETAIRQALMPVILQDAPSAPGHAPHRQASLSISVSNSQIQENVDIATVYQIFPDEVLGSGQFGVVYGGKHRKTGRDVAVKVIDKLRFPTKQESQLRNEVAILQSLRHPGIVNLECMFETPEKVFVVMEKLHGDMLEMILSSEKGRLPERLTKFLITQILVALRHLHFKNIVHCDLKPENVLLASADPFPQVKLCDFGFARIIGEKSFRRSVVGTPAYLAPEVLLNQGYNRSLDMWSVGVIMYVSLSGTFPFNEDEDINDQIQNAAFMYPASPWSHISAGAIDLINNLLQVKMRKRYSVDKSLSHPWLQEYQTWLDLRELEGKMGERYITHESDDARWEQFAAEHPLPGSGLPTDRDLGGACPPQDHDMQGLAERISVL
To be noted: at 0.1 µM.

The target in assay [11] is T3, Serine/threonine-protein kinase D2 (Homo sapiens). Conditions: at 1 µM.
Assay [12] deals with T4, Serine/threonine-protein kinase D3 (Homo sapiens) (UniProt O94806).
T4 sequence (whole entry): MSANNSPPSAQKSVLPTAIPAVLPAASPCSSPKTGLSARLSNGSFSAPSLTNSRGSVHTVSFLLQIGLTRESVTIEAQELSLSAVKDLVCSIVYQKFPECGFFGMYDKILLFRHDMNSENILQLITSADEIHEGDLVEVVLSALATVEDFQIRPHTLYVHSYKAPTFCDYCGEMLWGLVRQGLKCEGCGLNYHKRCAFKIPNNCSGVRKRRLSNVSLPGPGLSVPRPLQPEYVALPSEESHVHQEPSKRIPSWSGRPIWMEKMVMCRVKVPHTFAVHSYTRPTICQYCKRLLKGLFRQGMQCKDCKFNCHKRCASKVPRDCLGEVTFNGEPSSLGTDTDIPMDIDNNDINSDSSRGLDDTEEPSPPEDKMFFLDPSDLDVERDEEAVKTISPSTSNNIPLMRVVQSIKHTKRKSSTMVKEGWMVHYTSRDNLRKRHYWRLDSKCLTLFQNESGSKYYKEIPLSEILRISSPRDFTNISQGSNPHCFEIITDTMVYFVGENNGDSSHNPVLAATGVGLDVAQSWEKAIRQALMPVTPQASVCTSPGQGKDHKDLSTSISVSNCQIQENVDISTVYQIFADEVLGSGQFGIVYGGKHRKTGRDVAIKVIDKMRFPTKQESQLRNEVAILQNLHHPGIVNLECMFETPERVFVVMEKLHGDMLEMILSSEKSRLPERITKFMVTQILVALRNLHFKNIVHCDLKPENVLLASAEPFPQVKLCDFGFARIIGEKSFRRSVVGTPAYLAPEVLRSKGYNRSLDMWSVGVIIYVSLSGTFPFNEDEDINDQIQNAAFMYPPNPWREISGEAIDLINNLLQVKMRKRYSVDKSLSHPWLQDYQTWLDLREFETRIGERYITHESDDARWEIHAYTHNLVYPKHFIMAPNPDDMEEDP
To be noted: at 0.1 µM.

The target of assay [13] is T4, Serine/threonine-protein kinase D3 (Homo sapiens). Conditions: at 1 µM.
Assay [14] deals with T5, cGMP-dependent protein kinase 1 (Homo sapiens) (UniProt Q13976).
T5 sequence (whole entry): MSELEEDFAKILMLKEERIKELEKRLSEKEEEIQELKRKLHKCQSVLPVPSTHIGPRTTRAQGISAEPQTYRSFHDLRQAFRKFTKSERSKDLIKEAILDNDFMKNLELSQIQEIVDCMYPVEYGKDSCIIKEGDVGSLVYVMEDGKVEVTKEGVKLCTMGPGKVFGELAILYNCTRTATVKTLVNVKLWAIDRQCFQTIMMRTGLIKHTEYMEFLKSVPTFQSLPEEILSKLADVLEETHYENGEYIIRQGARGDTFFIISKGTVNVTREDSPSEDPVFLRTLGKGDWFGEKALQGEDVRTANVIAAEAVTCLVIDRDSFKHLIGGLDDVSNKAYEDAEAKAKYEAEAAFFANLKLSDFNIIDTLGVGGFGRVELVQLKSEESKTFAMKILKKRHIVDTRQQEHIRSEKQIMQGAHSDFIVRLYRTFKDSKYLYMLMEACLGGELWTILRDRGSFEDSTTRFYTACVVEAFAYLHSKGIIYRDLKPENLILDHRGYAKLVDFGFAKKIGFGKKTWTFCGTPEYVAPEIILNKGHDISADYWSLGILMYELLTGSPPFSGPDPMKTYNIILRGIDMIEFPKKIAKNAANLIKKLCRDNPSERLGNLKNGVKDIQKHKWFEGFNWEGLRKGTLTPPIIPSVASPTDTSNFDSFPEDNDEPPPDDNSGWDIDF
To be noted: at 0.1 µM.

Assay [15] concerns the target T5, cGMP-dependent protein kinase 1 (Homo sapiens). Conditions: at 1 µM.
The target in assay [16] is T6, cGMP-dependent protein kinase 2 (Homo sapiens) (UniProt Q13237).
T6 sequence (whole entry): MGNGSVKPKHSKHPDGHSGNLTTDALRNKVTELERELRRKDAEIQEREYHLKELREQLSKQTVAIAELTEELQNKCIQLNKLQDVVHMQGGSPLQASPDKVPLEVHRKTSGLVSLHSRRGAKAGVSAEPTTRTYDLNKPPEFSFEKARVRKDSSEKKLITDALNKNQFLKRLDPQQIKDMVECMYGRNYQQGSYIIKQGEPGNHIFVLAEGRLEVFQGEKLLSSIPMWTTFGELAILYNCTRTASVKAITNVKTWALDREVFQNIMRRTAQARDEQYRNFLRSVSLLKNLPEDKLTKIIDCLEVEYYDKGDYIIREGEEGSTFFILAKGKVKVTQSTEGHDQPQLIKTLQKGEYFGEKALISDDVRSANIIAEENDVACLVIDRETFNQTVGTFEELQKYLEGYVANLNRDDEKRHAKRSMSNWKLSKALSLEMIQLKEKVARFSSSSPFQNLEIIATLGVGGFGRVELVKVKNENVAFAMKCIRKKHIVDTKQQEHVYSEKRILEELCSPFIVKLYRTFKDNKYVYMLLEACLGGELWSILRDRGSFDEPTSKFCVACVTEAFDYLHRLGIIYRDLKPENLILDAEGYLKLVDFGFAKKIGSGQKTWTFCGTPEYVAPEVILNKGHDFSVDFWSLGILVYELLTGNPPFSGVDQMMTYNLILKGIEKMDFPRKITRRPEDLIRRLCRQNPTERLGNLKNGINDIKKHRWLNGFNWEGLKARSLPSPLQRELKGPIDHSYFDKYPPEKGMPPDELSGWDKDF
Conditions: at 0.1 µM.

Assay [17] concerns the target T6, cGMP-dependent protein kinase 2 (Homo sapiens). Conditions: at 1 µM.
The target of assay [18] is T7, cAMP-dependent protein kinase catalytic subunit PRKX (Homo sapiens) (UniProt P51817).
T7 sequence (whole entry): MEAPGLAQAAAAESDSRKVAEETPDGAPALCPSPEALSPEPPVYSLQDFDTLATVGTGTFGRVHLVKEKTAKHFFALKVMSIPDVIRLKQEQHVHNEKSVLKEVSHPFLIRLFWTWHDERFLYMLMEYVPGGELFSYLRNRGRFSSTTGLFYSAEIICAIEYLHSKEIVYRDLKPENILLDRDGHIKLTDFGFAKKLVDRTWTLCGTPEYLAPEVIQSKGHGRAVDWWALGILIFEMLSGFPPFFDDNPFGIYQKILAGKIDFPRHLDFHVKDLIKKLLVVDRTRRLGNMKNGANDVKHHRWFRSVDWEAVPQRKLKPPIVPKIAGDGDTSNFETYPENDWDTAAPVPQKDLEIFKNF
To be noted: at 0.1 µM.

Assay [19] has as its target T7, cAMP-dependent protein kinase catalytic subunit PRKX (Homo sapiens). Conditions: at 1 µM.
Assay [20] concerns the target Rho-associated protein kinase 1 (Homo sapiens) (UniProt Q13464). To be noted: at 0.1 µM.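 Also: values are mean percent inhibition of ROCK1.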

Sequence of Protein kinase C beta type (Homo sapiens) (P05771 2-671 limits assumed): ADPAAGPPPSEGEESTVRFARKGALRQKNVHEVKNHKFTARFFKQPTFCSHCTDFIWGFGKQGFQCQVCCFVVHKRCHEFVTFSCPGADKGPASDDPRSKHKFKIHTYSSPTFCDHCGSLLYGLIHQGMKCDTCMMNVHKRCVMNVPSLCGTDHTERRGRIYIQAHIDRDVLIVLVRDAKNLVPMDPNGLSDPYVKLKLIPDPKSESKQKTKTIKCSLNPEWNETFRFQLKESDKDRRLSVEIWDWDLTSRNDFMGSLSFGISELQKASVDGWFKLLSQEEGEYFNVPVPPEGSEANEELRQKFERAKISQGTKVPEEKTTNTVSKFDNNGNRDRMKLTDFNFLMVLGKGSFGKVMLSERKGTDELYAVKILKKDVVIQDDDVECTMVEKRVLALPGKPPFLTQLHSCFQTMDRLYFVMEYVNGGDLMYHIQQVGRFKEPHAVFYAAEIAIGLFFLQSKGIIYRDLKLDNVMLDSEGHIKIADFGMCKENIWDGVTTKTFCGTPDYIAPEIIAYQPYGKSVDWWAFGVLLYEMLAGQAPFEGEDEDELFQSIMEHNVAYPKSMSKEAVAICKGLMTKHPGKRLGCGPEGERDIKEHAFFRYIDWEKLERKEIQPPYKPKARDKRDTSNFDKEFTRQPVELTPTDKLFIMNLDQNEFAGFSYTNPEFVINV
Sequence of Protein kinase C theta type (Homo sapiens) (Q04759 whole entry, looked up): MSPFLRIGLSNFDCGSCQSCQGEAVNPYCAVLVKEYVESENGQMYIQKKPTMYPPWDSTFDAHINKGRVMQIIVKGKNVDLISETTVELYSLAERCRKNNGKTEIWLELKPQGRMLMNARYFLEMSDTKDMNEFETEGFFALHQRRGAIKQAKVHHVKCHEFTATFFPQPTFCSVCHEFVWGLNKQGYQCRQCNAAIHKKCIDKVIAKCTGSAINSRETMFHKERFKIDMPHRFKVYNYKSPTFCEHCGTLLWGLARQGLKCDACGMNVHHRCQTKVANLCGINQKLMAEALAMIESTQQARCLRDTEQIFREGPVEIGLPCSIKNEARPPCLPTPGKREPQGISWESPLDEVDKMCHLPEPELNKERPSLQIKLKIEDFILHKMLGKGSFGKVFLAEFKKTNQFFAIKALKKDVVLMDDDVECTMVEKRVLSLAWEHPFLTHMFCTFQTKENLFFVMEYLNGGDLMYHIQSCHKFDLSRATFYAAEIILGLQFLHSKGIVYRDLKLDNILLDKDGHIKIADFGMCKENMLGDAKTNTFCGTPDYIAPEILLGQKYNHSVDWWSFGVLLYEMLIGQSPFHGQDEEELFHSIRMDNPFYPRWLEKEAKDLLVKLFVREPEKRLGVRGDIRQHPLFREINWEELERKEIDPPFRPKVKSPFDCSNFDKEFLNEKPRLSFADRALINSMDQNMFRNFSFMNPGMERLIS
Sequence of Rho-associated protein kinase 1 (Homo sapiens) (Q13464 2-1354 limits assumed): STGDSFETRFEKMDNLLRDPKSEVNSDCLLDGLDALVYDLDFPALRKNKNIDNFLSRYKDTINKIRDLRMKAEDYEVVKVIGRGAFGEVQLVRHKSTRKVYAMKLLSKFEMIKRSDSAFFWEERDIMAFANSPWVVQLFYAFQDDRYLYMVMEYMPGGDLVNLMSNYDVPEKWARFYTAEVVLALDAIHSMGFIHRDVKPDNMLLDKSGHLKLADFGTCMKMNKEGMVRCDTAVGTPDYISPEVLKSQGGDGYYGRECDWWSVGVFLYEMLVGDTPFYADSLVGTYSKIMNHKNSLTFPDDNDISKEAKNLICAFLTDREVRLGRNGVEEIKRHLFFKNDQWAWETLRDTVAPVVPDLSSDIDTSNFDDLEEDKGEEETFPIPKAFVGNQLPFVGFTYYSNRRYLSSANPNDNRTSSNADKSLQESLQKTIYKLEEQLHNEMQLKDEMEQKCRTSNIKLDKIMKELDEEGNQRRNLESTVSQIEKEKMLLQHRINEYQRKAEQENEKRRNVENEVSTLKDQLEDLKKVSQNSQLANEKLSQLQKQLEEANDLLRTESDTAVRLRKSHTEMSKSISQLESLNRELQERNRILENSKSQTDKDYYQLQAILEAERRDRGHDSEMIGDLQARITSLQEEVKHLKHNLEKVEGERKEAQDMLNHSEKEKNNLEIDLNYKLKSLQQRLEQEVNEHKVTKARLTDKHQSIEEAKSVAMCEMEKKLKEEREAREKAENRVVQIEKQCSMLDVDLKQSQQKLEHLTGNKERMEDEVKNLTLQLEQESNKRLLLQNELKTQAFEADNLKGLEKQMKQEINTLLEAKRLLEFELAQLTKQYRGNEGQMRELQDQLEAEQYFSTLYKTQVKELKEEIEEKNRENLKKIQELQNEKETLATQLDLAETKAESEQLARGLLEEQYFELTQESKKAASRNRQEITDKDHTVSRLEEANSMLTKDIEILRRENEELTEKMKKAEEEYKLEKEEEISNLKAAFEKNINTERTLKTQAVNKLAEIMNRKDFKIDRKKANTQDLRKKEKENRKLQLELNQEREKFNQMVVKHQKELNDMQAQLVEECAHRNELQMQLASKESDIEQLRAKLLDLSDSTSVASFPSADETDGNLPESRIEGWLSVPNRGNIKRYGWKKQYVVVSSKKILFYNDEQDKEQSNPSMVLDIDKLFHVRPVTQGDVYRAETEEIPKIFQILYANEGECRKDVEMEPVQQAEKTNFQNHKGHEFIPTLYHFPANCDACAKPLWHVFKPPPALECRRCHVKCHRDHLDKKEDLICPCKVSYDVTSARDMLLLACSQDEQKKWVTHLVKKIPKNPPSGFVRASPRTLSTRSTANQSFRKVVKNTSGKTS

Consider `Fc1ccc(-c2c(-c3ccncc3)nc3n2CCS3)cc1`, for which the inhibition (in general, the change of the read-out against control, counted positive when it falls) was 4.08% in assay [1]; 1.39% in assay [2]; 1.01% in [3]; 1.55% in [4]; 4.99% in [5]; 1.11% in assay [6]. The inhibition in assay [7] is 3.63%; in [8], -0.81%; in assay [9] it was 2.14%; in assay [10] it was -0.29%; in assay [11] it was 0.4%; in [12], 0.15%. The inhibition in assay [13] is 1.02%; in assay [14] it was 4.15%; in [15] it was 8.03%; in assay [16] it was 2.62%; in assay [17], 7.38%; in [18] it was 6.08%. The inhibition is 14.6% in [19] and 8.73% in assay [20].
